Laboratory results: PubChem BioAssay (EPA / NIEHS)
Calls of active or inactive are those of the source. How the source made its calls: active means hit-call score of the fitted dose curve at least 0.9, where 1 is the maximum; inactive means score below 0.9.

Each molecule was assayed on solute carrier (SLCO1B1), SLCO1B1 (gene 10599) (assay: LTEA_HepaRG_SLCO1B1: Life Technologies and Expression Analysis (LTEA) Assay for solute carrier (SLCO1B1) using HepaRG (AID 2283530)). Conditions: mRNA level, 48 h; actives raise or lower the signal.
Summary of the method: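 Differentiated human HepaRG cells were exposed for 48 h in serum-free induction medium to eight half-log concentrations, top 100 uM, in 0.5% DMSO. SLCO1B1 mRNA was measured by qRT-PCR, normalized to ACTB, GAPDH and POLR2A, and fitted bidirectionally against DMSO.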
CN(Cc1cnc2nc(N)nc(N)c2n1)c1ccc(C(=O)N[C@@H](CCC(=O)O)C(=O)O)cc1 was tested, and the outcome was “inactive”.
With OCC(CO)(CBr)CBr the outcome was “inactive”.
In the case of Cc1[nH]nc2c1N=C(c1ccccc1Cl)c1cc([N+](=O)[O-])ccc1N2, the AC50 is reported as 7.93 µM (active).
For O=C(CCCN1CCC(O)(c2ccc(Cl)cc2)CC1)c1ccc(F)cc1, the AC50 was 82.6 µM (active).
With N=C(N)c1ccc(OCCCCCOc2ccc(C(=N)N)cc2)cc1 the AC50 was 3.57 µM (active).
O=C1NS(=O)(=O)c2ccccc21 was tested, and the outcome was “inactive”.
CCCCC=O was tested, and the outcome was “inactive”.
For CCCCc1oc2ccccc2c1C(=O)c1cc(I)c(OCCN(CC)CC)c(I)c1, the AC50 was 67.7 µM (active).
With CCCCC(CC)C(=O)O (centres undefined) the outcome was “inactive”.
With CCCCCCCCCCCCCCC the outcome was “inactive”.
For CCC(C)c1ccccc1O (centres undefined), the outcome was “inactive”.
For CS(=O)(=O)c1ccc([C@@H](CC2CCCC2)C(=O)Nc2cnccn2)cc1Cl, the AC50 was 84 µM (active).
In the case of O=C(c1ccccc1)c1ccccc1, the outcome is reported as “inactive”.
In the case of CN(C)CCOC(c1ccccc1)c1ccccc1, the outcome is reported as “inactive”.
For CC(=O)Nc1ccc(O)cc1, the outcome was “inactive”.

Each molecule was assayed on sulfotransferase 2A1 (SULT2A1), SULT2A1 (gene 6822) (assay: LTEA_HepaRG_SULT2A1: Life Technologies and Expression Analysis (LTEA) Assay for sulfotransferase 2A1 (SULT2A1) using HepaRG (AID 2283531)). Conditions: mRNA level, 48 h; actives raise or lower the signal.
Summary of the method: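 HepaRG human liver cells, 48 h exposure in serum-free induction medium to 8 half-log concentrations topping at 100 µM (0.5% DMSO), duplicate wells. SULT2A1 mRNA measured by TaqMan qRT-PCR, normalized to ACTB/GAPDH/POLR2A; bidirectional fit against DMSO.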
With CN(Cc1cnc2nc(N)nc(N)c2n1)c1ccc(C(=O)N[C@@H](CCC(=O)O)C(=O)O)cc1 the AC50 was 0.266 µM (active).
For OCC(CO)(CBr)CBr, the outcome was “inactive”.
For Cc1[nH]nc2c1N=C(c1ccccc1Cl)c1cc([N+](=O)[O-])ccc1N2, the AC50 was 28.3 µM (active).
For O=C(CCCN1CCC(O)(c2ccc(Cl)cc2)CC1)c1ccc(F)cc1, the AC50 was 95.2 µM (active).
N=C(N)c1ccc(OCCCCCOc2ccc(C(=N)N)cc2)cc1 was tested, and the AC50 was 12.6 µM (active).
In the case of O=C1NS(=O)(=O)c2ccccc21, the outcome is reported as “inactive”.
For CCCCC=O, the outcome was “inactive”.
With CCCCc1oc2ccccc2c1C(=O)c1cc(I)c(OCCN(CC)CC)c(I)c1 the AC50 was 70.5 µM (active).
In the case of CCCCCCCCCCCCOS(=O)(=O)O, the AC50 is reported as 80.2 µM (active).
CCCCC(CC)C(=O)O (centres undefined) was tested, and the outcome was “inactive”.
In the case of CCCCCCCCCCCCCCC, the outcome is reported as “inactive”.
For CCC(C)c1ccccc1O (centres undefined), the outcome was “inactive”.
For CS(=O)(=O)c1ccc([C@@H](CC2CCCC2)C(=O)Nc2cnccn2)cc1Cl, the AC50 was 94.3 µM (active).
With O=C(c1ccccc1)c1ccccc1 the outcome was “inactive”.
For CN(C)CCOC(c1ccccc1)c1ccccc1, the outcome was “inactive”.
In the case of CC(=O)Nc1ccc(O)cc1, the outcome is reported as “inactive”.

These molecules were tested on Transforming Growth Factor (TGFA), TGFA (gene 7039) (assay: LTEA_HepaRG_TGFA: Life Technologies and Expression Analysis (LTEA) Assay for Transforming Growth Factor (TGFA) using HepaRG (AID 2283532)). Conditions: mRNA level, 48 h; actives raise or lower the signal.
Summary of the method: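 HepaRG (human liver line), 48 h exposure, 8 conc. half-log down from 100 uM, 0.5% DMSO vehicle, duplicates; serum-free induction medium. TGFA mRNA by TaqMan qRT-PCR, ACTB/GAPDH/POLR2A normalization; gain/loss fit vs DMSO.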
With CN(Cc1cnc2nc(N)nc(N)c2n1)c1ccc(C(=O)N[C@@H](CCC(=O)O)C(=O)O)cc1 the outcome was “inactive”.
For OCC(CO)(CBr)CBr, the outcome was “inactive”.
In the case of Cc1[nH]nc2c1N=C(c1ccccc1Cl)c1cc([N+](=O)[O-])ccc1N2, the AC50 is reported as 50 µM (active).
With O=C(CCCN1CCC(O)(c2ccc(Cl)cc2)CC1)c1ccc(F)cc1 the AC50 was 79.2 µM (active).
N=C(N)c1ccc(OCCCCCOc2ccc(C(=N)N)cc2)cc1 was tested, and the AC50 was 11 µM (active).
For O=C1NS(=O)(=O)c2ccccc21, the outcome was “inactive”.
CCCCC=O was tested, and the outcome was “inactive”.
CCCCc1oc2ccccc2c1C(=O)c1cc(I)c(OCCN(CC)CC)c(I)c1 was tested, and the AC50 was 55.3 µM (active).
For CCCCCCCCCCCCOS(=O)(=O)O, the outcome was “inactive”.
With CCCCC(CC)C(=O)O (centres undefined) the outcome was “inactive”.
In the case of CCCCCCCCCCCCCCC, the outcome is reported as “inactive”.
CCC(C)c1ccccc1O (centres undefined) was tested, and the outcome was “inactive”.
With CS(=O)(=O)c1ccc([C@@H](CC2CCCC2)C(=O)Nc2cnccn2)cc1Cl the outcome was “inactive”.
In the case of O=C(c1ccccc1)c1ccccc1, the outcome is reported as “inactive”.
With CN(C)CCOC(c1ccccc1)c1ccccc1 the outcome was “inactive”.
CC(=O)Nc1ccc(O)cc1 was tested, and the outcome was “inactive”.

What follows are molecules tested on Transforming Growth Factor (TGFB1), TGFB1 (gene 7040) (assay: LTEA_HepaRG_TGFB1: Life Technologies and Expression Analysis (LTEA) Assay for Transforming Growth Factor (TGFB1) Transporter using HepaRG (AID 2283533)). Conditions: mRNA level, 48 h; actives raise or lower the signal.
Summary of the method: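 Differentiated HepaRG cells exposed 48 hr in serum-free induction medium to eight half-log concentrations up to 100 uM (0.5% DMSO), duplicate; TGFB1 mRNA by TaqMan qRT-PCR normalised to ACTB, GAPDH, POLR2A; bidirectional fit against DMSO.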
In the case of CN(Cc1cnc2nc(N)nc(N)c2n1)c1ccc(C(=O)N[C@@H](CCC(=O)O)C(=O)O)cc1, the outcome is reported as “inactive”.
With OCC(CO)(CBr)CBr the outcome was “inactive”.
For Cc1[nH]nc2c1N=C(c1ccccc1Cl)c1cc([N+](=O)[O-])ccc1N2, the AC50 was 1.74 µM (active).
With O=C(CCCN1CCC(O)(c2ccc(Cl)cc2)CC1)c1ccc(F)cc1 the AC50 was 73.6 µM (active).
For N=C(N)c1ccc(OCCCCCOc2ccc(C(=N)N)cc2)cc1, the AC50 was 69.8 µM (active).
In the case of O=C1NS(=O)(=O)c2ccccc21, the outcome is reported as “inactive”.
CCCCC=O was tested, and the outcome was “inactive”.
For CCCCc1oc2ccccc2c1C(=O)c1cc(I)c(OCCN(CC)CC)c(I)c1, the outcome was “inactive”.
With CCCCCCCCCCCCOS(=O)(=O)O the AC50 was 80.9 µM (active).
CCCCC(CC)C(=O)O (centres undefined) was tested, and the outcome was “inactive”.
With CCCCCCCCCCCCCCC the outcome was “inactive”.
CCC(C)c1ccccc1O (centres undefined) was tested, and the outcome was “inactive”.
In the case of CS(=O)(=O)c1ccc([C@@H](CC2CCCC2)C(=O)Nc2cnccn2)cc1Cl, the AC50 is reported as 74.1 µM (active).
With O=C(c1ccccc1)c1ccccc1 the outcome was “inactive”.
For CN(C)CCOC(c1ccccc1)c1ccccc1, the outcome was “inactive”.
In the case of CC(=O)Nc1ccc(O)cc1, the outcome is reported as “inactive”.

The molecules below were run on TIMP1, TIMP1 (gene 7076) (assay: LTEA_HepaRG_TIMP1: Life Technologies and Expression Analysis (LTEA) Assay for TIMP1 using HepaRG (AID 2283534;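 on outcome: TaqMan qRT-PCR signal normalized to ACTB GAPDH and POLR2A housekeeping genes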)). Conditions: mRNA level, 48 h; actives raise or lower the signal.
Summary of the method: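 Differentiated HepaRG cells exposed 48 h in serum-free induction medium, duplicates, eight half-log concentrations from 100 uM in 0.5% DMSO. TIMP1 mRNA by qRT-PCR normalized to ACTB, GAPDH, POLR2A; bidirectional fitting against DMSO.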
CN(Cc1cnc2nc(N)nc(N)c2n1)c1ccc(C(=O)N[C@@H](CCC(=O)O)C(=O)O)cc1 was tested, and the outcome was “inactive”.
With OCC(CO)(CBr)CBr the outcome was “inactive”.
Cc1[nH]nc2c1N=C(c1ccccc1Cl)c1cc([N+](=O)[O-])ccc1N2 was tested, and the AC50 was 2.38 µM (active).
With O=C(CCCN1CCC(O)(c2ccc(Cl)cc2)CC1)c1ccc(F)cc1 the outcome was “inactive”.
With N=C(N)c1ccc(OCCCCCOc2ccc(C(=N)N)cc2)cc1 the AC50 was 43.8 µM (active).
O=C1NS(=O)(=O)c2ccccc21 was tested, and the outcome was “inactive”.
With CCCCC=O the outcome was “inactive”.
CCCCc1oc2ccccc2c1C(=O)c1cc(I)c(OCCN(CC)CC)c(I)c1 was tested, and the outcome was “inactive”.
CCCCCCCCCCCCOS(=O)(=O)O was tested, and the outcome was “inactive”.
With CCCCC(CC)C(=O)O (centres undefined) the outcome was “inactive”.
In the case of CCCCCCCCCCCCCCC, the outcome is reported as “inactive”.
In the case of CCC(C)c1ccccc1O (centres undefined), the outcome is reported as “inactive”.
CS(=O)(=O)c1ccc([C@@H](CC2CCCC2)C(=O)Nc2cnccn2)cc1Cl was tested, and the outcome was “inactive”.
O=C(c1ccccc1)c1ccccc1 was tested, and the outcome was “inactive”.
In the case of CN(C)CCOC(c1ccccc1)c1ccccc1, the outcome is reported as “inactive”.
With CC(=O)Nc1ccc(O)cc1 the outcome was “inactive”.
